# From PubChem BioAssay
# LGR2 antag = inhibitors of bursicon-induced LGR2 CRE-luciferase signal, primary screen, cell-based, HEK293, CRE-luciferase reporter, bursicon stimulation; Drosophila bursicon receptor LGR2 (rickets); bursicon-stimulated, 4 h; inhibition, % at 9.99 µM; 0.35% of 380,000 active; AID 720647, 2013;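 active means drop in luminescence signal, shown as inhibition above about 50% in the replicate tests, limit read from the data, passing the limit was not always enough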;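 further: agonist challenge used bursicon conditioned medium at about half maximal strength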
# EWS-Fli inh = EWS/Fli-driven NR0B1 reporter inhibitors, primary screen, A673 cells, NR0B1 luciferase, luminescence, MLPCN library; viability-normalised; inhibition, % at 12.6 µM; 0.67% of 350,000 active;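 active means mean inhibition of at least 50% after viability correction, with every replicate also passing that limit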;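 further: firefly luciferase signal divided by Alamar Blue viability fluorescence both relative to DMSO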
# TWEAK-Fn14 inh = inhibitors of TWEAK-Fn14 signaling, primary screen, luciferase reporter cells, uHTS. TWEAK-stimulated Fn14 reporter cells, luciferase luminescence, 8 h. inhibition, % at 10 µM. 2% of 360,000 active. AID 1159606, 2016; in the data active means inhibition above about 50%
# KKLEB tox = cytotoxicity in KKLEB CF airway cells, primary screen, cytotoxicity control for CF NF-kB inhibitor project, cell-based, uHTS, fluorescence assay plates. KKLEB CF airway cells viability, ATPlite luminescence, overnight; stronger effect = lower value; cells stimulated with P. aeruginosa culture filtrate. activity change (cytotoxicity), % at 5 µM. 0.36% of 360,000 active;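 active means corrected activity change at or below -50% at 5 µM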
# CF NFkB block = inhibitors of PAF-induced NF-kB signaling, primary screen, cell-based, GFP fluorescence, uHTS; 0.86% of 360,000 active; inhibition, % at 5 µM; KKLEB NF-kB-GFP reporter, GFP fluorescence overnight;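 active means at least 50% inhibition at 5 µM, scaled per plate between neutral and stimulator controls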;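 further: PAF is a Pseudomonas aeruginosa culture filtrate used as stimulus; plate controls were PAF-stimulated DMSO wells for no effect and unstimulated DMSO wells for full effect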
# TROY NFkB inh = inhibitors of TROY-driven NF-kB signaling, primary screen, Q293 LMP1-TROYcd cells, NF-kB luciferase, uHTS; Q293 LMP1-TROYcd NF-kB luciferase reporter, 4 h; inhibition, % at 10 µM; 0.98% of 360,000 active;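 active means compounds whose plate-normalised and pattern-corrected inhibition of the luciferase reporter signal at the single screening dose is 50% or more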
# Active calls of the source: *; . = not tested or not shown. A selection: hits, their analogues and other compounds. The true share with any hit is near 2.6%.
SMILES,LGR2 antag,EWS-Fli inh,TWEAK-Fn14 inh,KKLEB tox,CF NFkB block,TROY NFkB inh
C#CC[N+](C)(C)CCCCCCCCCC,.,6.4,22.7,-32.8,52.0*,8.6
COCCNC(=O)/C(C#N)=C/c1ccc(O)cc1,11.3,-4.2,-27.5,-7.4,-3.6,-18.5
CNC[C@@H]1OCCCC[C@@H](C)Oc2ccc(NC(=O)NC3CCCCC3)cc2C(=O)N([C@H](C)CO)C[C@@H]1C,15.8,-0.7,.,.,.,.
O=C(Nc1ccncc1)c1c(F)c(F)c(F)c(F)c1F,4.0,27.8,8.7,-14.2,33.8,4.3
CN1CCc2c(sc3nc(SCC(N)=O)n(-c4ccccc4)c(=O)c23)C1,.,.,56.8*,-4.5,-18.9,.
Cc1cc2nc(-c3ccc(SCC(=O)Nc4ccc5c(c4)OCCO5)nc3)[nH]c2cc1C,-54.5,-100.1,7.7,-53.6*,-37.2,-21.9
COc1ccc(NC(=O)N(C)C[C@@H]2Oc3ccc(NC(=O)C4CCCCC4)cc3C(=O)N([C@@H](C)CO)C[C@@H]2C)cc1,4.8,-5.9,.,.,.,.
Cc1ccc2nc(-c3ccc(N)cc3)sc2c1,82.0*,68.5*,26.4,-56.0*,-53.1,-4.3
c1csc(-c2nc3c4ccccc4c4ccccc4c3[nH]2)c1,.,.,69.3*,8.7,-117.1,-17.2
CCOC(=O)c1cc(NC(=O)NC2CCCCC2)c(C)nc1C,2.6,3.4,109.3*,5.3,-3.2,4.2
Cc1cc(/C=N/n2cnnc2)c(C)n1-c1ccc(OCc2ccc(Cl)cc2)cc1,7.8,.,63.1*,-10.5,-2.3,-22.5
COc1ccccc1-c1cc(C(F)(F)F)nc(S(=O)(=O)CCCC(=O)O)n1,.,.,27.8,-39.8,33.3,13.7
C[C@@H]1CN([C@@H](C)CO)C(=O)c2cc(NC(=O)CCC(F)(F)F)ccc2O[C@@H]1CN(C)C(=O)NC1CCCCC1,-10.1,-4.9,.,.,.,.
COc1cccc(NC(=O)N2C[C@H](O)COC[C@@H]3O[C@@H](CC(=O)NC4CCCC4)CC[C@H]32)c1,-8.2,-11.0,.,.,.,.
CCC(=O)N(C)C[C@H]1Oc2ncc(/C=C/c3ccccc3)cc2C(=O)N([C@H](C)CO)C[C@@H]1C,-15.8,-5.5,.,.,.,.
COc1cc2cc(C(=O)N/N=C/c3ccccc3Cl)[nH]c2cc1OC,3.0,3.3,51.6*,4.0,21.8,-28.1
COc1ccc(-c2nn(-c3ccccc3)cc2/C=N/n2cnnc2)cc1OC,.,.,-4.2,-9.8,6.5,-37.7
COc1ccc(OC)c(C2CC(c3ccccc3)=NN2C(=S)Nc2ccccc2)c1 (stereo unspecified),-21.5,52.3*,9.4,-9.8,8.1,-1.7
O=C(c1ccccc1)N1CCSC1=S,.,.,4.6,0.6,1.1,21.6
O=C(Nc1nc(-c2cccs2)cs1)c1cccc(S(=O)(=O)N2CCCCC2)c1,.,.,23.1,6.3,-10.9,30.2
Cc1ccc(-c2nc3cccnc3o2)cc1NC(=O)COc1ccc(Cl)cc1C,.,.,-54.2,-48.9,60.2*,-34.1
C=CCN(c1ccccc1OC)S(=O)(=O)c1cccc(C(=O)OCC(=O)c2c[nH]c3ccccc23)c1,-5.0,.,84.7*,0.5,4.3,17.0
O=C(CN(C1CCCCC1)S(=O)(=O)c1ccc(F)cc1)NCC1CCCO1 (stereo unspecified),-67.9,20.3,47.3,-94.6*,90.8*,1.7
C[C@H](CO)N1C[C@H](C)[C@H](CN(C)S(=O)(=O)c2ccccc2)Oc2ncc(-c3ccc(F)cc3)cc2C1=O,2.1,-3.5,.,.,.,.
COCC(=O)N1C[C@H](C)[C@H](OC)CN(C)C(=O)c2cc(NC(=O)NC(C)C)ccc2OC[C@H]1C,2.1,8.5,.,.,.,.
CCCC#Cc1ccc([C@H]2[C@H]3CN(C(=O)Nc4ccccc4F)CC(=O)N3[C@H]2CO)cc1,10.1,-1.0,.,.,.,.
